# The campaign covered roughly 5,500 compounds. About 2,000 (36%) were called active. Inconclusive results (about 18%) are left out. This is one part of the list. Unmarked numbers belong to inactive results. No stated cut-off is given here; in the data, active means normalized growth mostly below about 0.91 (no sharp cut-off); inconclusive means no clear call, values can overlap the other calls; inactive means mostly above about 0.92.
# Experiment: chemical genetic growth profiling, strain panel (AID 1159580);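 further: tested at 20 µM; growth read once vehicle control cultures reached saturation at 30 °C; 1 = growth at the plate median or of vehicle wells; lower values mean less growth of the strain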
# Settings: S. cerevisiae deletion strains, growth OD
smiles,measurement,setting,value
COc1ccc(C(=O)c2ccccc2)c(O)c1O,normalized growth,"locus YAL013W, strain DEP1, active compounds read low",0.929
same,normalized growth,"locus YAL021C, strain ccr4, active compounds read low",0.981
same,normalized growth,"locus YAL026C, strain drs2, active compounds read low",0.973
same,normalized growth,"locus YAL030W, strain snc1, active compounds read low",0.974
same,normalized growth,"locus YBL061C, strain skt5, active compounds read low",0.973
same,normalized growth,"locus YBR009C, strain hhf1, active compounds read low",0.973
same,normalized growth,"locus YBR021W, strain FUR4, active compounds read low",0.853
same,normalized growth,"locus YBR023C, strain chs3, active compounds read low",0.969
same,normalized growth,"locus YBR171W, strain sec66, active compounds read low",0.945
same,normalized growth,"locus YBR229C, strain ROT2, active compounds read low",0.999
same,normalized growth,"locus YBR231C, strain swc5, active compounds read low",0.962
same,normalized growth,"locus YBR279W, strain paf1, active compounds read low",0.957
same,normalized growth,"locus YCL011C, strain gbp2, active compounds read low",0.968
same,normalized growth,"locus YCL016C, strain dcc1, active compounds read low",0.986
same,normalized growth,"locus YCL029C, strain bik1, active compounds read low",0.956
same,normalized growth,"locus YCL061C, strain MRC1, active compounds read low",0.968
same,normalized growth,"locus YCL069W, strain vba3, active compounds read low",0.986
same,normalized growth,"locus YCR088W, strain abp1, active compounds read low",0.981
same,normalized growth,"locus YDL005C, strain med2, active compounds read low",0.971
same,normalized growth,"locus YDL035C, strain GPR1, active compounds read low",0.974
same,normalized growth,"locus YDL040C, strain nat1, active compounds read low",0.985
same,normalized growth,"locus YDL074C, strain BRE1, active compounds read low",0.868
same,normalized growth,"locus YDL101C, strain DUN1, active compounds read low",0.953
same,normalized growth,"locus YDL134C, strain PPH21, active compounds read low",0.904
same,normalized growth,"locus YDL185W, strain tfp1, active compounds read low",0.901 (active)
same,normalized growth,"locus YDL192W, strain arf1, active compounds read low",0.892 (active)
same,normalized growth,"locus YDR001C, strain nth1, active compounds read low",0.975
same,normalized growth,"locus YDR069C, strain doa4, active compounds read low",0.939
same,normalized growth,"locus YDR101C, strain arx1, active compounds read low",0.983
same,normalized growth,"locus YDR137W, strain rgp1, active compounds read low",0.787 (active)
same,normalized growth,"locus YDR159W, strain sac3, active compounds read low",0.975
same,normalized growth,"locus YDR162C, strain NBP2, active compounds read low",0.947
same,normalized growth,"locus YDR195W, strain ref2",1.02
same,normalized growth,"locus YDR297W, strain sur2, active compounds read low",0.966
same,normalized growth,"locus YDR318W, strain mcm21, active compounds read low",0.933
same,normalized growth,"locus YDR334W, strain swr1, active compounds read low",0.951
same,normalized growth,"locus YDR335W, strain msn5, active compounds read low",0.97
same,normalized growth,"locus YDR388W, active compounds read low",0.962
same,normalized growth,"locus YDR392W, strain spt3, active compounds read low",0.851
same,normalized growth,"locus YDR502C, strain sam2, active compounds read low",0.9 (active)
same,normalized growth,"locus YEL003W, strain gim4, active compounds read low",0.96
same,normalized growth,"locus YEL037C, strain rad23, active compounds read low",0.964
same,normalized growth,"locus YEL061C, strain CIN8 (second series), active compounds read low",0.974
same,normalized growth,"locus YEL061C, strain CIN8, active compounds read low",0.967
same,normalized growth,"locus YER015W, strain faa2, active compounds read low",0.965
same,normalized growth,"locus YER016W, strain bim1, active compounds read low",0.972
same,normalized growth,"locus YER110C, active compounds read low",0.936
same,normalized growth,"locus YER111C, strain swi4, active compounds read low",0.97
same,normalized growth,"locus YER155C, strain BEM2 (second series), active compounds read low",0.81 (active)
same,normalized growth,"locus YER155C, strain BEM2, active compounds read low",1.02
same,normalized growth,"locus YER167W, strain BCK2, active compounds read low",0.997
same,normalized growth,"locus YFR010W, strain ubp6, active compounds read low",0.937
same,normalized growth,"locus YGL078C, strain dbp3, active compounds read low",0.909 (active)
same,normalized growth,"locus YGL086W, strain mad1, active compounds read low",0.937
same,normalized growth,"locus YGL167C, strain pmr1, active compounds read low",0.955
same,normalized growth,"locus YGL173C, strain kem1, active compounds read low",0.948
same,normalized growth,"locus YGL227W, strain vid30, active compounds read low",0.99
same,normalized growth,"locus YGL240W, strain doc1, active compounds read low",0.92
same,normalized growth,"locus YGL248W, strain PDE1, active compounds read low",0.92
same,normalized growth,"locus YGL253W, strain hxk2, active compounds read low",0.979
same,normalized growth,"locus YGR078C, strain PAC10, active compounds read low",0.891
same,normalized growth,"locus YGR135W, strain pre9, active compounds read low",0.846 (active)
same,normalized growth,"locus YGR252W, strain gcn5, active compounds read low",0.698 (active)
same,normalized growth,"locus YHR013C, strain ard1, active compounds read low",0.941
same,normalized growth,"locus YHR027C, strain rpn1, active compounds read low",0.959
same,normalized growth,"locus YHR030C, strain SLT2, active compounds read low",0.979
same,normalized growth,"locus YHR079C, strain IRE1 (second series), active compounds read low",0.932
same,normalized growth,"locus YHR094C, strain hxt1, active compounds read low",0.955
same,normalized growth,"locus YHR129C, strain ARP1, active compounds read low",0.927
same,normalized growth,"locus YHR142W, strain chs7, active compounds read low",0.939
same,normalized growth,"locus YHR200W, strain rpn10, active compounds read low",0.937
same,normalized growth,"locus YIL066C, strain RNR3, active compounds read low",0.976
same,normalized growth,"locus YIL073C, strain SPO22, active compounds read low",0.897
same,normalized growth,"locus YIL125W, strain kgd1, active compounds read low",0.969
same,normalized growth,"locus YIR030C, strain dcg1, active compounds read low",0.958
same,normalized growth,"locus YJL092W, strain hpr5, active compounds read low",0.967
same,normalized growth,"locus YJL095W, strain BCK1 (second series), active compounds read low",0.971
same,normalized growth,"locus YJL095W, strain BCK1, active compounds read low",0.724 (active)
same,normalized growth,"locus YJL115W, strain asf1, active compounds read low",0.945
same,normalized growth,"locus YJL129C, strain trk1, active compounds read low",0.966
same,normalized growth,"locus YJL134W, strain LCB3, active compounds read low",0.991
same,normalized growth,"locus YJL154C, strain vps35, active compounds read low",0.972
same,normalized growth,"locus YJL164C, strain tpk1, active compounds read low",0.96
same,normalized growth,"locus YJL166W, strain qcr8, active compounds read low",0.973

# Reference: PubChem BioAssay AID1159580 (chemical genetic matrix, 2015)
